Assay outcomes (PubChem)
The sample as a whole holds a higher share of hits than the screen did.
ALOX12 inhib – inhibitors of human 12-lipoxygenase (ALOX12). Potency, µM (top dose mostly 57.1 µM), most hits filed as inhibitors. hit rate 0.12% among 150,000. purified 12-hLO, xylenol orange hydroperoxide absorbance. P18054; note: nearly all actives have a fitted effect of over 55% in size
Target sequence (P18054 whole entry, looked up): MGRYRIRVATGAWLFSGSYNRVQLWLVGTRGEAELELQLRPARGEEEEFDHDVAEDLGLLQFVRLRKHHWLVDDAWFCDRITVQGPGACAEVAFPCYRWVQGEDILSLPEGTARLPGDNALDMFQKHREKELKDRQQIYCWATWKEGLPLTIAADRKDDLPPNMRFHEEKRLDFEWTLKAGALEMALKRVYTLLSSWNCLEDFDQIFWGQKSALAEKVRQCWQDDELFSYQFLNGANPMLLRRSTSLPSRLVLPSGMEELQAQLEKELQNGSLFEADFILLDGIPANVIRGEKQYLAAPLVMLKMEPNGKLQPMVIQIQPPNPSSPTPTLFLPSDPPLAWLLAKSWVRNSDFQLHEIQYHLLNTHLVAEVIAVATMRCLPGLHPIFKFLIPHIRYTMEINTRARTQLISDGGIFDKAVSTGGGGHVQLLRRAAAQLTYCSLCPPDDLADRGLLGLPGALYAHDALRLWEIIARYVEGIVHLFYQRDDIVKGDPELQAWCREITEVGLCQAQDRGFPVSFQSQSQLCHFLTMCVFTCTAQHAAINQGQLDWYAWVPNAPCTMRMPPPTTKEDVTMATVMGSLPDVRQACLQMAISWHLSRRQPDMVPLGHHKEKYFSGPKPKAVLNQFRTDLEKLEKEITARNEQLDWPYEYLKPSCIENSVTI
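Purified human 12hLO (150 nM), preincubated 15 min with compound, then 40 uM arachidonic acid for 30 min, room temperature, Hepes pH 7.0 with 0.01% Triton X-100. Hydroperoxide detected by ferrous iron/xylenol orange; 573/405 nm absorbance ratio gives reaction progress.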
15-hLO-2 inh – inhibitors of human 15-lipoxygenase 2 (ALOX15B) | O15296 | purified 15hLO-2, xylenol orange hydroperoxide absorbance | Potency, µM (doses to about 57.1 µM), usual class: inhibitors | hit rate 0.56% among 110,000; note: nearly all actives have a fitted effect of over 60% in size
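Screening format was qHTS against 50 nM purified 15hLO-2 in Hepes pH 7.5 with detergent. Activity follows hydroperoxide formation from 45 uM arachidonic acid, measured as 573:405 nm absorbance ratio of the ferric-xylenol orange complex.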
Each line names hits and unclear results; the compound was inactive in the other large screens. Calls come from the whole dose curve; as a rule, active = well fitted curve in the direction sought with a large enough effect; inconclusive = small, poorly fitted or top-dose-only effect, or another doubt; inactive = no such curve, though single readings can be large; an effect the other way counts as inactive or inconclusive.

Oc1c(Cl)cc(Cl)c(Cl)c1Cl	none
CC(=O)[C@@]1(O)CC[C@@H]2[C@@H]3CCC4=CC(=O)CC[C@@]4(C)[C@H]3CC[C@]21C	none
C[C@H]1[C@H](O)[C@@H](C)C=CC=CC=CC=CC=CC=CC=C[C@H](O[C@@H]2O[C@@H](C)[C@H](O)[C@@H](N)[C@@H]2O)C[C@@H]2O[C@](O)(C[C@@H](O)C[C@@H](O)[C@@H](O)CC[C@@H](O)C[C@@H](O)CC(=O)O[C@H]1C)C[C@H](O)[C@H]2C(=O)O	none
O=C(CC1(O)C(=O)c2ccccc2C1=O)c1ccccc1	none (no result: 15-hLO-2 inh)
COC(=O)C1C(O)CC[C@H]2CN3CCc4c([nH]c5ccccc45)C3C[C@H]12 (some centres undefined)	none
CC(C)(C)c1onc(OCP(=O)(O)O)c1C[C@@H](N)C(=O)O	none
COc1ccc(/C=N/NC(=O)c2cc(-c3ccc(Cl)cc3)n[nH]2)cc1OC	none (no result: 15-hLO-2 inh)
N#C/C(=C/c1ccc(N2CCCCC2)o1)c1cccc(F)c1	15-hLO-2 inh 10µM
O=C(O)C(Cc1ccccc1)N1C(=O)/C(=C/c2cccc3ccccc23)SC1=S (centres undefined)	15-hLO-2 inh 20µM
N#C/C(=C/c1ccc(N2CCCCC2)cc1)c1cccc(F)c1	none (no result: 15-hLO-2 inh)
Cc1ccc(-c2cc(-c3ccc(Cl)cc3)c(C#N)c(N)n2)o1	ALOX12 inhib 11.2µM, 15-hLO-2 inh 6.31µM
C=CC(=O)OCCCCCCOC(=O)C=C	none
O=C(c1[nH]o[n+](=O)c1C(=O)c1csc2ccccc12)c1csc2ccccc12	none
Oc1c(Cl)cc(Cl)cc1C(C#Cc1ccccc1)N1CCOCC1 (centres undefined)	none
COC(=O)CC1c2ccccc2C(Cc2ccc(OC)cc2)C(C)N1C(=O)OC (centres undefined)	none (no result: 15-hLO-2 inh)
COc1ccc(OC)c(S(=O)(=O)Nc2ccc(Oc3ccccc3)cc2)c1	ALOX12 inhib inconclusive
CC(C)[C@H]1C(=O)C(C(N)=O)=C(O)[C@]2(O)C(=O)C3=C(O)c4c(O)ccc(N(C)C)c4C[C@H]3C[C@@H]12	none
CSC(N)=NCCC[C@@H](N)C(=O)O	none
CC(C)(C)NC(=S)Nc1ccc(Nc2ccccc2)cc1	ALOX12 inhib inconclusive, 15-hLO-2 inh 15.8µM
CCCCCC(O)/C=C/C=C\CCCCCCCC(=O)O (centres undefined)	none (no result: 15-hLO-2 inh)
CC(=O)Nc1ccc(N2CCN(C(C)=O)CC2)cc1	none
N#Cc1c(N)n[nH]c1-c1cc2c([nH]1)CCCC2	none (no result: 15-hLO-2 inh)
Cc1ccc(/C(C#N)=C\c2ccc(N3CCOCC3)o2)cc1	15-hLO-2 inh 12.6µM
COc1ccc(-c2nc3c(c4c2C[C@H](c2ccccc2)OC4)CN(S(=O)(=O)c2ccc(C#N)cc2)CC3)c(C)c1	none (no result: 15-hLO-2 inh)
CC(C)n1c(=S)[nH]c2c1c(=O)[nH]c(=O)n2C	ALOX12 inhib inconclusive, 15-hLO-2 inh 12.6µM
CCOc1cc(-c2cc(-c3ccc(C)o3)nc(N)c2C#N)ccc1O	15-hLO-2 inh inconclusive
CC(C)(C)OC(=O)[C@H]([C@@H]1N[C@@H](C(=O)O)C(C)(C)S1)N1C(=O)c2ccccc2C1=O	none
S=C(NCCC(c1ccccc1)c1ccccc1)Nc1ccc(Cl)cc1	ALOX12 inhib inconclusive, 15-hLO-2 inh 25.1µM
O=C1CSC2=NCN(c3ccc4c(c3)OCO4)CN12	none
CCCCC/C=C\C\C=C/C=C/C=C/[C@@H](SCC(N)C(=O)NCC(=O)O)[C@@H](O)CCCC(=O)O (some centres undefined)	none (no result: 15-hLO-2 inh)
COc1ccc(OC)c(S(=O)(=O)Nc2ccc(O)c3ccccc23)c1	15-hLO-2 inh 15.8µM
COc1cc(N2CCCC2)c(OC)cc1/C=C(/C#N)c1ccc(Br)cc1	none
O=C1OC2(c3cc(Br)c(O)c(Br)c3Oc3c2cc(Br)c(O)c3Br)c2c(Cl)c(Cl)c(Cl)c(Cl)c21	15-hLO-2 inh inconclusive
COc1ccc(-c2nc3c(c4c2C[C@H](c2ccccc2)OC4)CN(S(=O)(=O)c2ccc(C)cc2)CC3)c(C)c1	none (no result: 15-hLO-2 inh)
O=C1NC2(CCCCC2)NN1c1ccccc1	ALOX12 inhib 3.98µM, 15-hLO-2 inh inconclusive
Nc1ncnc2c1ncn2[C@@H]1O[C@@H](COP(=O)(O)OP(=O)(O)OP(=O)(O)OP(=O)(O)OC[C@@H]2O[C@@H](n3cnc4c(N)ncnc43)[C@@H](O)[C@H]2O)[C@H](O)[C@@H]1O	none
Cc1ccc2[nH]c(-c3ccc(F)cc3F)cc(=O)c2c1	none
O=C(COc1ccc(Br)cc1)N1CCN(c2ccc([N+](=O)[O-])c(N3CCCCC3)c2)CC1	none (no result: 15-hLO-2 inh)
Oc1c(Cl)cc(C(c2cc(Cl)c(O)c(Cl)c2)C(c2cc(Cl)c(O)c(Cl)c2)c2cc(Cl)c(O)c(Cl)c2)cc1Cl	15-hLO-2 inh 3.98µM
O=C1/C(=C\c2ccc(-c3ccccc3[N+](=O)[O-])o2)C(c2ccccc2)=NN1c1ccccc1	none (no result: 15-hLO-2 inh)
COc1cc(NC(=S)NCc2ccc(S(N)(=O)=O)cc2)c(OC)cc1Cl	none (no result: 15-hLO-2 inh)
C=Cc1c(C)c2cc3[nH]c(cc4nc(cc5nc(cc1[nH]2)C(C)=C5CCC(=O)O)C(CCC(=O)O)=C4C)c(C)c3C=C	15-hLO-2 inh 20µM
CNc1ncnc2c1ncn2[C@H]1C[C@@H](OP(=O)(O)O)[C@H](COP(=O)(O)O)O1	none
N#Cc1cc2c([nH]c1=S)CCCCCC2	ALOX12 inhib inconclusive, 15-hLO-2 inh 25.1µM
